Results: article PMC4336329 (PLoS ONE, 2015)
Hit rate of the full screen: of about 310,000 compounds, about 14,000 (4.5%) showed an effect of 50% or more. Effects have a minus sign here. The full list was thinned out, with strong results kept by preference.

Biological target: human ether-à-go-go-related gene (hERG) potassium channel (human, UniProt Q12809)
Test: primary screen, population patch clamp on CHO cells stably expressing hERG; higher = less effect of the substance
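Also: peak tail current of the secondary pulse compared with the same well before compound.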

human ether-à-go-go-related gene (hERG) potassium channel, sequence (Q12809 whole entry, looked up): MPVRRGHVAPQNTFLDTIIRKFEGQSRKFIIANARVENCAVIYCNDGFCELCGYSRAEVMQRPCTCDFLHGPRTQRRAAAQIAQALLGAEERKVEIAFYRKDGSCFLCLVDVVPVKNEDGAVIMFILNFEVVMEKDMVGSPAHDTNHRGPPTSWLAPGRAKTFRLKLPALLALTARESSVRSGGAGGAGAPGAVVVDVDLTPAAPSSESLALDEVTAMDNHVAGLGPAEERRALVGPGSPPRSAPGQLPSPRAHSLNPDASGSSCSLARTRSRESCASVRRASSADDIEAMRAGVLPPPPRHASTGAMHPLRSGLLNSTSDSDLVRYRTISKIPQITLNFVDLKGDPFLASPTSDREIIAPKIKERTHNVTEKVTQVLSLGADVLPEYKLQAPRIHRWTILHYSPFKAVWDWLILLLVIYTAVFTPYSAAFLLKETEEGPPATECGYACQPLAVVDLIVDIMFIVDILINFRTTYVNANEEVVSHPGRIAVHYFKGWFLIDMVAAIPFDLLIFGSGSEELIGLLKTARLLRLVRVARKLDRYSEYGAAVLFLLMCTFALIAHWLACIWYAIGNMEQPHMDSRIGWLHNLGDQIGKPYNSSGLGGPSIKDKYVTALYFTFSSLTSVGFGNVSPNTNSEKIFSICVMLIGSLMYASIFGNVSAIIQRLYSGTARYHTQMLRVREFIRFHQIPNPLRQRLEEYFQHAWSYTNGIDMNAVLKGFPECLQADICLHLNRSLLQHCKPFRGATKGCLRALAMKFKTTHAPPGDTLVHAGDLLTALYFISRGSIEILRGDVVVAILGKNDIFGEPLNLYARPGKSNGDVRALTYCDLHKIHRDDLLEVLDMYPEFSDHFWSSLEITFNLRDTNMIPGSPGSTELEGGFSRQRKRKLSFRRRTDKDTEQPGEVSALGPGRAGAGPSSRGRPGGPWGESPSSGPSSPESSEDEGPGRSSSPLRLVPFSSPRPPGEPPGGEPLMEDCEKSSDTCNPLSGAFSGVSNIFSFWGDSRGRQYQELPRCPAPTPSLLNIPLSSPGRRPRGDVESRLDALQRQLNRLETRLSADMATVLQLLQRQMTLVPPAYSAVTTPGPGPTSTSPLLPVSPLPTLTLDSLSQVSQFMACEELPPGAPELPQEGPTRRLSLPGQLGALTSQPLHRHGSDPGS

SMILES | hERG current change (%, negative = inhibition) at 10uM
Cc1cccc2c1NC(C)CC2C.Cl (stereo not shown) | 8.01%
Cc1ccc(NC(=O)COc2coc(CN3CCN(c4ccccc4)CC3)cc2=O)cc1 | 1.7%
Cc1ccc(C(=O)N(Cc2sccc2C)C2CCS(=O)(=O)C2)cc1 (stereo not shown) | -28.2%
Cc1cccn2c(=O)c3cc(C(=O)NC4CCCCC4)c(=N)n(Cc4ccc(F)cc4)c3nc12 | -77.1%
CCOc1ccc(/C=N/OCC(=O)NCc2ccco2)cc1 | -12.9%
COC(=O)c1cc(NC(=O)CN(c2ccccc2OC)S(=O)(=O)c2ccccc2)ccc1Cl | 1.44%
Cc1ccc(-c2cc(C(=O)N3CCN(c4ccccc4O)CC3)c3ccccc3n2)o1 | -70.9%
COC(=O)c1[nH]c2ccccc2c1Sc1ccccc1 | 11.9%
CCn1c(SCC(=O)Nc2nc(C)cs2)nnc1-c1ccco1 | -50.8%
O=C(O)COc1ccccc1/C=N/NC(=O)CN1CCN(S(=O)(=O)c2ccc(Br)cc2)CC1 | 4.89%
Cc1cc(C)cc(C(=O)NCCn2cc(SCC(=O)N3CCOCC3)c3ccccc32)c1 | -9.88%
Cn1cnnc1SCCCN1C(=O)c2cccc3cccc(c23)C1=O | -30.6%
CN(C)C(=O)COC(=O)[C@H](Cc1ccccc1)NC(=O)c1ccco1 | 7.23%
Cc1ccc(C(=O)NC(C)c2ccccc2)cc1S(=O)(=O)N1CCOCC1 (stereo not shown) | -1.39%
CC(C)C(C(=O)Nc1ccccc1F)N1C(=O)c2ccccc2C1=O (stereo not shown) | -3.78%
O=C(NCC(c1cccnc1)N1CCN(c2ccccc2)CC1)OCc1ccccc1 (stereo not shown) | -45.9%
CCOc1cc(S(=O)(=O)n2cnc(C)c2)ccc1Cl | -8.24%
CCN(CC)C(=O)c1[nH]cnc1C(=O)Nc1ccon1 | 0.396%
CC(C)c1ccc(NC2CCCN(C(=O)c3cccnc3)C2)cc1 (stereo not shown) | 0.148%
CCOC(=O)N1CCN(C(=O)CN(C2CCCCC2)S(=O)(=O)c2ccc(Cl)cc2)CC1 | -47.8%
CC(=O)c1ccc(NS(=O)(=O)Cc2ccccc2)cc1 | 3.41%
Cc1c(C(=O)N2CCC3(CC2)CC(=O)c2ccccc2O3)cccc1[N+](=O)[O-] | -83.2%

SMILES | hERG current change (%, negative = inhibition) at 10uM
CCOc1ccccc1-n1c(SCC(=O)Nc2nccs2)nnc1-c1ccoc1C | -5.08%
CC1(C)Cc2c(C#N)c(NCc3ccco3)nc(-c3ccco3)c2CO1 | -8.94%
Cc1cc(CN2CCCC(C(=O)Nc3cccc(-n4cccn4)c3)C2)cc(C)c1O (stereo not shown) | -42%
O=C(COc1ccccc1)N1CCN(c2ccc([N+](=O)[O-])c(N3CCCCC3)c2)CC1 | -13.6%
Cc1ccc(SCC(=O)NCc2ccco2)cc1 | 3.39%
COCCn1c(SCC(=O)Nc2cc(C)on2)nc2c(c1=O)SC(C)C2 (stereo not shown) | 10.5%
O=C(c1ccc(Cl)cc1)C1CCCN(C(=O)c2csnn2)C1 (stereo not shown) | 0.734%
C=C(Cl)CSC(=S)N(CC)CC | 12.1%
CCN(CC(=O)N1CCCCCC1)S(=O)(=O)c1ccc(Cl)cc1 | -13.5%
CCNc1nc(NCC)nc(N/N=C/c2ccc([N+](=O)[O-])o2)n1 | -50.8%
NS(=O)(=O)c1ccc(NC(=O)CSc2nnc(-c3ccc(O)cc3)o2)cc1 | 25.1%
O=C(CN(C(=O)c1ccccc1Cl)N1C(=O)CCCC1=O)c1ccc(Cl)cc1 | 7.29%
CCS(=O)(=O)Nc1cccc(C2=NN(S(=O)(=O)c3ccc(C)cc3)C(c3ccco3)C2)c1 (stereo not shown) | 12.9%
COc1ccc(CCNC(=O)c2c(C)nc3ccccn23)cc1OC | -64.3%
CSc1nsc(SC)c1C(N)=O | 10.6%
CN(Cc1ccc(F)cc1Cl)S(=O)(=O)c1cccs1 | -62%
Cc1ccc(C)c(N(C(=O)CCC(=O)Nc2cc(C)on2)C(C(=O)NC2CCCC2)c2ccco2)c1 (stereo not shown) | 10.2%
COc1ccc(-c2cccc(NS(=O)(=O)c3ccc([N+](=O)[O-])cc3)c2)nn1 | -15.2%
CCSC1=N/C(=C\C=C2/Oc3ccccc3N2CC)C(=O)S1 | -3.2%
CCCC(=O)N1CCN(c2nc(CC(C)C)c3c(c2C#N)CCC3)CC1 | -53%
CSc1ccc(C(=O)NCC(c2ccco2)N(C)C)cc1[N+](=O)[O-] (stereo not shown) | 17.8%
Cn1c(NCc2ccccc2)nc2c1c(=O)n(Cc1ccc(Br)cc1)c(=O)n2C | 4.56%

SMILES | hERG current change (%, negative = inhibition) at 10uM
Cn1c(=S)c2[nH]c(SCCN3CCCC3)nc2n(C)c1=O | 10.5%
COc1ccc(Cl)cc1NC(=O)CSc1nnc(-c2ccncc2)n1CC1CCCO1 (stereo not shown) | -28.2%
CC(=O)Oc1ccc2oc(C)c(C(=O)N3CCOCC3)c2c1 | -8.91%
CN(c1ccc(C(=O)NCc2ccco2)cc1)S(C)(=O)=O | 5.87%
C=CCOc1nc2c(c(=O)n(Cc3ccc(Cl)cc3)c(=O)n2C)n1C | -2.66%
COc1ccc(OC)c(NC(=O)c2cc3ccccc3cc2OC)c1 | 2.44%
N#Cc1cccc(C(=O)OCC(=O)N2CCCc3ccccc32)c1 | -1.94%
Cc1cccc(N(Cc2cc3ccccc3[nH]c2=O)C(=O)c2ccco2)c1C | 4.51%
Cc1ccc(Nc2nc(N)nc(CN3CCN(C(=O)c4ccco4)CC3)n2)cc1Cl | -74%
COc1ccc(CN2CCCC(N3CCc4ccccc4C3)C2)c(O)c1 (stereo not shown) | -60.1%
O=C(Cn1nc(C(=O)O)c2ccccc2c1=O)Nc1ccc(F)cc1 | 8.44%
CCOC(=O)C1CCN(S(=O)(=O)c2ccc3c(c2)CCN3C(=O)C2CCC2)CC1 | 14.1%
CNc1cc(NS(=O)(=O)c2ccc(N)cc2)nc(NC)n1.Cl | -61.4%
COc1ccc(NC(C)=O)cc1S(=O)(=O)N1CCN(Cc2cccs2)CC1 | -3.53%
Cc1ccc(-c2noc(CN(C(=O)CCCCCN3C(=O)c4ccccc4C3=O)C(C)C)n2)cc1 | -15.3%
Cc1[nH]c(C)c(S(=O)(=O)Nc2ccccc2Cl)c1C(=O)N1CCCC1 | 15.7%
Cc1cc(C)c2[nH]c(C(=O)N3CCC(n4nccc4NC(=O)C4CC4)CC3)c(C)c2c1 | -44.6%
Cc1cc(OC(=O)c2ccc(S(=O)(=O)N(C)C)cc2)c([N+](=O)[O-])c(=O)[nH]1 | 10.6%
Cc1cccc(C(=O)NC(=S)NNC(=O)c2cccs2)c1 | 17.2%
CCn1ccnc1CN(C)C(=O)C1CCC(=O)N(CCc2cccc(F)c2)C1 (stereo not shown) | -50.7%
COc1cc(/C=N/NC(=O)CCN2CCN(c3ccccc3)CC2)cc(OC)c1OC | -22.2%
CC(=O)N1CCN=C1SCc1ccccc1 | 19.1%

SMILES | hERG current change (%, negative = inhibition) at 10uM
COc1ccc(CNCCc2c[nH]c3ccccc23)cc1OC.O=C(O)C(=O)O | -28%
Cc1ccc(S(=O)(=O)N2CCCc3ccccc32)cc1C | 0.165%
COc1cc(C)cc(CN2CC=C(c3ccccc3)CC2)c1O | -51.4%
CC1CN(CCOCCSc2ccc(Cl)cc2)CC(C)O1.O=C(O)C(=O)O (stereo not shown) | -23.3%
COCCN1CC(C(=O)NCc2ncccc2C)CCC1=O (stereo not shown) | 22.6%
CCOC(=O)c1cccc(NC(=O)CSc2nnc(COc3ccccc3)n2CC)c1 | -51.3%
CC(=O)Nc1nc(-c2ccc(Cl)cc2)nc(C)c1C(C)=O | -19.8%
COc1cc(C(=O)N2CCN(S(=O)(=O)c3ccc(C)cc3)CC2)ccc1OCc1c(C)noc1C | -21%
NC(=S)N/N=C/c1coc2ccc(F)cc2c1=O | 10.3%
CC1Cc2ccccc2N1C(=O)CSc1nn2c(=O)c(C(C)(C)C)nnc2s1 (stereo not shown) | 0.00368%
CCCCC1OC23CCCCC2C(C#N)(C(=N)O3)C1(C#N)C#N (stereo not shown) | 4.17%
CN1/C(=C/C=C(C#N)C#N)C=Cc2ccccc21 | 11.5%
C/C(=N\O)c1c(O)cc(-c2ccccc2)n(-c2ccccc2)c1=O | 8.56%
CC(c1nnnn1C(C)(C)C)N(Cc1cccnc1)Cc1ccccc1Cl (stereo not shown) | -52.3%
Cc1ccc(CNC(=O)CSc2nc3c(sc4ccccc43)c(=O)n2CCCN2CCCC2)cc1 | -82.8%
COc1cccc(/C=C/C(=O)c2ccc3c(c2)OCO3)c1OC | 1.82%
O=c1[nH]c2cc3c(cc2cc1CN(CCO)S(=O)(=O)c1ccccc1)OCCO3 | -19%
Cn1c(=O)n(Cc2ccco2)c(=N)c2c3c(sc21)CCCC3 | -31.4%
CC(C)NC(=O)CSc1nnc(-c2ccc(C(C)(C)C)cc2)n1C | -7.38%
